L3MBTL1 block – qHTS Assay for the Inhibitors of L3MBTL1 | Potency, µM (series often up to 57.1 µM), for inactives: at the top dose activity, negative = inhibition, actives largely listed as inhibitors | AlphaScreen L3MBTL1–H3K9me1 peptide binding | 230,000 compounds, 0.66% hits; also: % is scaled to controls: 0 for no effect and ±100 for the full control effect; nearly all actives have a fitted effect of over 60% in size
Target sequence (Q9Y468 whole entry, looked up): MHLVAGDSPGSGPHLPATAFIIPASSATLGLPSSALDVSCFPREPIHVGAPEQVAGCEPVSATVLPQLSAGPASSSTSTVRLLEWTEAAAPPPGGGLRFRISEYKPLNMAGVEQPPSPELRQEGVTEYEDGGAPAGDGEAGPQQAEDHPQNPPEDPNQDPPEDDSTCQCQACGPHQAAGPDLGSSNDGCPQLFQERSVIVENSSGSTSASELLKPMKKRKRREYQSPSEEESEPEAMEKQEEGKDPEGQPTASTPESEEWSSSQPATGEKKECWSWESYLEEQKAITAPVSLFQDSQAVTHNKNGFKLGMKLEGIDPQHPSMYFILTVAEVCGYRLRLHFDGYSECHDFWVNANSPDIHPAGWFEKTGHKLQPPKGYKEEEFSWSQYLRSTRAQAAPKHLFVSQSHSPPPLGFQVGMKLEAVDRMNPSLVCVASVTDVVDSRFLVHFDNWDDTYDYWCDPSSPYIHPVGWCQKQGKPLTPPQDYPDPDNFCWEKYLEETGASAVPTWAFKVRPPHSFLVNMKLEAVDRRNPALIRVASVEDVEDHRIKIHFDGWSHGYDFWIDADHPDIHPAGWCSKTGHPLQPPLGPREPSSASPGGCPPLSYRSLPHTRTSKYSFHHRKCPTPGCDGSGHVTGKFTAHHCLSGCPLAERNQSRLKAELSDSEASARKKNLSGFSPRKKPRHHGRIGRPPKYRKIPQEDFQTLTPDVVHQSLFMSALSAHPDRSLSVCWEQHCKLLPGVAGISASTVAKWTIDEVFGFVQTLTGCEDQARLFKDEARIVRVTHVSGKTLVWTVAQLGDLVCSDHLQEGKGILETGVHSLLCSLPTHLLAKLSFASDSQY
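L3MBTL1 (50 nM) pre-complexed 30 min with biotinylated H3(1-15)K9me1 peptide (75 nM), then compounds added for 30 min at room temperature; AlphaScreen streptavidin donor/nickel chelate acceptor beads (10 ug/mL final) read after 30 min dark incubation.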
JMJD2A Tudor inh – qHTS Assay for Inhibitors of JMJD2A-Tudor Domain | AID 504339, 2011 | Lysine-specific demethylase 4A (Homo sapiens), O75164 | Potency, µM (top dose mostly 114 µM), for inactives: top-dose activity change, negative = inhibition, actives largely listed as inhibitors | 390,000 compounds, 4.4% hits | AlphaScreen JMJD2A-Tudor / H3K4me3 peptide binding; also: % is scaled to controls: 0 for no effect and ±100 for the full control effect; nearly all actives have a fitted effect of over 50% in size
HP1b chromo inh – HTS for Inhibitors of HP1-beta Chromodomain Interactions with Methylated Histone Tails. AlphaScreen HP1-beta / biotin-H3K9me3 peptide binding. Potency, µM (top dose mostly 114 µM), inactives show top-dose activity change, negative = inhibition, actives largely listed as inhibitors. 390,000 compounds, 0.56% hits. AID 540317, 2011; also: nearly all actives have a fitted effect of over 70% in size
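AlphaScreen: HP1-beta (50 nM) preformed 30 min with biotin-H3(1-18)K9me3 peptide (50 nM) in PBS pH 7.4, 0.01% Tween-20. Compound added for 30 min at RT, then streptavidin donor/nickel chelate acceptor beads (10 ug/mL) for 30 min.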
G9a inh – qHTS Assay for Inhibitors of Histone Lysine Methyltransferase G9a. AID 504332, 2011. 350,000 compounds, 8.8% hits. Potency, µM (series often up to 102 µM), inactives show top-dose activity, negative = inhibition, most hits filed as inhibitors. G9a H3K9 monomethylation, AlphaScreen, 2 h. Histone-lysine N-methyltransferase EHMT2 (Homo sapiens), Q96KQ7; also: % is scaled to controls: 0 for no effect and ±100 for the full control effect; nearly all actives have a fitted effect of over 75% in size
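Quantitative HTS format: methyltransferase activity on a biotin-tagged H3K9 peptide is measured by AlphaScreen, using a rabbit anti-monomethyl-H3K9 antibody with streptavidin donor and anti-IgG acceptor beads. Final levels are 20 nM enzyme, 500 nM peptide, 20 uM SAM; 2 h RT.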
BAZ2B inh – qHTS Assay for Inhibitors of BAZ2B; Bromodomain adjacent to zinc finger domain protein 2B (Homo sapiens), Q9UIF8; Potency, µM (top dose mostly 114 µM), inactives show top-dose activity change, negative = inhibition, most hits filed as inhibitors; AlphaScreen BAZ2B-H3K14Ac peptide displacement; 360,000 compounds, 4.4% hits; AID 504333, 2011; also: % is scaled to controls: 0 for no effect and ±100 for the full control effect; nearly all actives have a fitted effect of over 60% in size
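In this displacement format the biotinylated H3(5-23) peptide acetylated at Lys14 serves as ligand at 50 nM, with BAZ2B at 50 nM in PBS pH 7.4 containing 0.01% Tween-20. Donor and acceptor beads are 10 ug/mL final.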
GLS inh – qHTS for Inhibitors of Glutaminase (GLS); AID 624170, 2012; Glutaminase kidney isoform, mitochondrial (Homo sapiens), O94925; GLS enzymatic activity, qHTS titration; 410,000 compounds, 0.21% hits; Potency, µM (series often up to 45.5 µM), for inactives: at the highest dose activity change, negative = inhibition, most hits filed as inhibitors; also: % is scaled to controls: 0 for no effect and ±100 for the full control effect
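Human kidney-isoform GLS in 45 mM KH2PO4 pH 8.2, 0.02% Tween-20, with compound, started with 1mM L-Glutamine (added stock). Glutamate oxidase/HRP/Amplex red coupled fluorescence read at start and after 30 min at RT.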
* hit, by the source's call; [ ] = remark or other dose. This is a sample that favours compounds with a hit; in the whole collection about 10% have one here. Calls follow the shape of the dose curve; as a rule, active = well fitted curve in the direction sought with a large enough effect; inconclusive = small, poorly fitted or top-dose-only effect, or another doubt; inactive = no such curve, though single readings can be large; an effect the other way counts as inactive or inconclusive. Potency is read from the fitted curve at half-maximal effect.

O=C(c1c[nH]c(C(=O)C(Cl)(Cl)Cl)c1)c1ccccc1Cl was read as JMJD2A Tudor inh inconclusive, HP1b chromo inh 11.4%, G9a inh -1.7%[59 µM], BAZ2B inh inconclusive and GLS inh 2.6%.
Screening CCOC(OCC)P(=O)(O)CCCN returned G9a inh 34.8%[59 µM].
For COc1ccc(CC2C(=O)N(c3ccccc3)C(=O)N(c3ccccc3)C2=O)c(OC)c1 the results were JMJD2A Tudor inh -19.4%, HP1b chromo inh 30.0%, G9a inh 44.7µM*, BAZ2B inh -5.1% and GLS inh 20.2%.
For Cc1ccc(-n2ncc(C(=O)N3CCN(c4ccc(Cl)cc4)CC3)c2C2CCN(C(=O)OC(C)(C)C)CC2)c(C)c1 the results were JMJD2A Tudor inh inconclusive, HP1b chromo inh -2.6%, G9a inh inconclusive, BAZ2B inh -21.8%[57.1 µM] and GLS inh 10.5%.
O=[N+]([O-])c1cc(-n2cnnn2)c(O)c([N+](=O)[O-])c1 was read as L3MBTL1 block -11.7%, JMJD2A Tudor inh -11.8%[11.4 µM], HP1b chromo inh 49.9%, G9a inh 50.1µM*, BAZ2B inh -18.7% and GLS inh 1.3%.
Screening CCN(CC)C(=O)c1ccc(NC(=O)CCn2nc(-c3ccc(Cl)cc3)c3ccccc3c2=O)cc1 returned JMJD2A Tudor inh -29.2%, HP1b chromo inh -11.7%, G9a inh -44.2%[59 µM], BAZ2B inh -37.7% and GLS inh -1.4%.
For O=C(NCc1cccnc1)Nc1ccc([N+](=O)[O-])cc1 the results were JMJD2A Tudor inh -23.1%, HP1b chromo inh 21.9%, G9a inh 10.3%, BAZ2B inh -17.5% and GLS inh 2.2%.
Screening Fc1ccccc1-c1n[nH]c(=S)n1Cc1ccccc1 returned JMJD2A Tudor inh 22.4µM*, HP1b chromo inh 2.1%, G9a inh 3.55µM*, BAZ2B inh -2.7% and GLS inh -7.1%.
NC(=O)C[N+]1(CC#CC(O)(c2ccccc2)c2ccccc2)CCCC1 was read as JMJD2A Tudor inh 31.6µM*, HP1b chromo inh 21.6%, G9a inh 35.5µM*, BAZ2B inh -3.1% and GLS inh 0.8%.
Screening Cc1cc(N2C(=O)C3CCCN3C2c2ccccc2)no1 (stereo not drawn) returned L3MBTL1 block 43.5%, JMJD2A Tudor inh 28.2µM*, HP1b chromo inh -24.6%, G9a inh inconclusive, BAZ2B inh inconclusive and GLS inh -7.6%.
CCOC(=O)Cn1c(C)[n+](C)c2cc(Cl)c(Cl)cc21 was read as L3MBTL1 block -9.3%, JMJD2A Tudor inh 28.2µM*, HP1b chromo inh 1.8%, G9a inh 44.7µM*, BAZ2B inh -1.1% and GLS inh 0.5%.
Screening O=C1NC(=O)C(=Cc2cccc(OCCOc3ccccc3)c2)C(=O)N1 returned JMJD2A Tudor inh inconclusive, HP1b chromo inh -5.1%, G9a inh 35.5µM*, BAZ2B inh 15.2% and GLS inh inconclusive.
Screening O=C(O)Cn1cc(/C=C2\C(=O)NC(=O)N(c3ccc(Cl)cc3)C2=O)c2ccccc21 returned JMJD2A Tudor inh -20.4%, HP1b chromo inh 29.2%, G9a inh inconclusive, BAZ2B inh inconclusive and GLS inh -8.6%.
For CN1CCc2cc(O)cc3c2C1Cc1ccc(O)c(O)c1-3 (stereo not drawn) the results were G9a inh 0.708µM*.
For CC1=C2C[C@H]3[C@@H](CC=C4C[C@@H](O)CC[C@@]43C)[C@@H]2CC[C@]12O[C@@H]1C[C@H](C)CN[C@H]1C2C (stereo partly drawn) the results were G9a inh 6.7%[59 µM].
`Cc1ccc2c(c1)CC1(CN2C)C(=O)NC(=O)N(CCC2=CCCCC2)C1=O` (stereo not drawn) gave L3MBTL1 block -3.9%, JMJD2A Tudor inh -12.8%, HP1b chromo inh 32.0%, G9a inh 10µM*, BAZ2B inh -30.8% and GLS inh 5.4%.
Screening CN1CCCC2(CCN(C(=O)Oc3ccccc3)CC2)C1 returned G9a inh 8.9%[12.7 µM].
For COc1cc(/C=C2\C(=O)NC(=O)N(c3ccccc3)C2=O)c([N+](=O)[O-])cc1OC the results were L3MBTL1 block 16.8%, JMJD2A Tudor inh -25.6%, HP1b chromo inh 1.3%, G9a inh 10µM*, BAZ2B inh -24.5% and GLS inh -7.3%.
For COc1cc(N2CCOCC2)ccc1C=C1C(=O)NC(=O)NC1=O the results were L3MBTL1 block 25.5%, JMJD2A Tudor inh -10.1%, HP1b chromo inh -12.0%, G9a inh 79.4µM*, BAZ2B inh -0.3% and GLS inh -13.7%.
For COc1ccc(-c2oc(=O)n(C)c2-c2ccc(OC)cc2)cc1 the results were JMJD2A Tudor inh inconclusive, HP1b chromo inh 0.0%, G9a inh -14.1%, BAZ2B inh 31.6µM* and GLS inh -3.8%.
CCOC(=O)C1=C(C)OC(N)=C(C(=O)OCC)C12C(=O)Nc1ccc(Br)cc12 (stereo not drawn) was read as JMJD2A Tudor inh -13.3%, HP1b chromo inh 18.3%, G9a inh 4.4%[2.33 µM], BAZ2B inh 6.5% and GLS inh inconclusive.
For Cc1ccc(N2C(=O)NC(=O)/C(=C/c3ccc(OC(=O)c4cccs4)cc3)C2=O)cc1 the results were L3MBTL1 block -4.6%, JMJD2A Tudor inh 89.1µM*, HP1b chromo inh 42.7%, G9a inh 12.6µM*, BAZ2B inh 7.6% and GLS inh -14.6%.
Screening C=C1C/C(=C\C)C(=O)O[C@@H]2CCN3CC=C(COC(=O)[C@@]1(C)O)[C@H]23 returned G9a inh 21.5%[21.5 µM].
`CCCCCCCCCCCCCC(=O)OC1C(C)[C@@]2(O)C(C=C(CO)C[C@]3(O)C(=O)C(C)=C[C@H]23)[C@@H]2C(C)(C)[C@]12OC(C)=O` (stereo partly drawn) gave G9a inh -30.6%[2.33 µM].
COc1ccc(C(CNC(=O)Cc2ccc(Cl)c(Cl)c2)N2CCCCC2)cc1 (stereo not drawn) was read as JMJD2A Tudor inh -6.9%, HP1b chromo inh 20.4%, G9a inh 2.2%, BAZ2B inh -19.9% and GLS inh 4.4%.
Cc1ccc(OCCOc2cccc(C=C3C(=O)NC(=O)NC3=O)c2)c(C)c1 was read as L3MBTL1 block 26.3%, JMJD2A Tudor inh 35.5µM*, HP1b chromo inh 67.8%, G9a inh 28.2µM*, BAZ2B inh inconclusive and GLS inh -12.9%.
Cc1nn(-c2ccccc2)c2c1C(c1ccc(F)cc1F)C(C#N)=C(N)O2 (stereo not drawn) was read as L3MBTL1 block -4.1%, JMJD2A Tudor inh -35.9%, HP1b chromo inh 0.3%, G9a inh -31.0%[59 µM], BAZ2B inh inconclusive and GLS inh -3.0%.

Compound activity as filed in PubChem BioAssay.
